According to the supplement of paper PMC10681739:
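Note: Full-length recombinant human RUNX1 bound to double-stranded 36-bp genomic probes on a high-density microarray, scored as Alexa488 fluorescence per spot via anti-RUNX1 antibody, median of four replicate spots.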

The sequences below were run against RUNX1 (UniProt Q01196) (assay: RUNX1 binding intensity (PBM fluorescence), RUNX1 alone (arbitrary fluorescence units); higher = stronger binding). Conditions: RUNX1 concentration 2 nM; ETS1 concentration 0 nM.
RUNX1, sequence (Q01196 whole entry): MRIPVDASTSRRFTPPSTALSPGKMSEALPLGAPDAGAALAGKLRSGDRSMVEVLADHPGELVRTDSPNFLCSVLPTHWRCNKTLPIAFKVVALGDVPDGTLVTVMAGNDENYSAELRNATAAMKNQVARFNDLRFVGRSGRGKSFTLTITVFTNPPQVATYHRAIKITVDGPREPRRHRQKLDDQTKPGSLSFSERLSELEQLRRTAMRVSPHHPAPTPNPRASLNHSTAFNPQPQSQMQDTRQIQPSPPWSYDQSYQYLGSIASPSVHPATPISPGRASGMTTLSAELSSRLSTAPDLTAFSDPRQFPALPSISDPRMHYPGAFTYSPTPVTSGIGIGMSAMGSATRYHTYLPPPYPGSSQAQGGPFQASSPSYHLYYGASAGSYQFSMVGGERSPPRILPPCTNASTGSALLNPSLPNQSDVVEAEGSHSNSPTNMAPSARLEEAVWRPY
Description: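 Cooperative gcPBM on 36-bp genomic probes with neighbouring ETS1 and RUNX1 sites. Recombinant human RUNX1 (2 nM) was incubated alone or with ETS1 (25 nM) and detected with anti-RUNX1 antibody plus Alexa488 secondary. Values are medians over 4 replicate spots; the RUNX1+ETS1 data were normalised to the RUNX1-only data. The probes sit in constant array flanks that are not printed.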
AGCTCTAAGGTTCCGCCTGCGGGCAGCAAGCGGAGG showed an RUNX1 binding intensity of 920. GAGGGCCTGGGAGGAAGTGGGTTTTGCATACAGTCC was tested, and the RUNX1 binding intensity was 673. Sequence GCAGAGAGATTGGCCGGATGCGGTGGCTCACGCCTT has an RUNX1 binding intensity of 683. For GAAAGCTGCACTATTTCCTGAGGTTAGAGGTTTAAA, the RUNX1 binding intensity was 815. Sequence CATGGGACCCGGAAGTGTGTGGTAAAGCGCCGGGGC has an RUNX1 binding intensity of 896. Sequence CTTGCCACACTTCCTCTTGTTTTGAACCACTATATT has an RUNX1 binding intensity of 2620. Sequence GCAGCTGCAAACAGGAAACCACAGCAGCGTAGCGGA has an RUNX1 binding intensity of 962. With CCCACTGCGCCAGGATGTGGTCAGGTCGGTGACGTT the RUNX1 binding intensity was 886. For CACCTCCTACTTCCCCCCGCTGATAACCACCAACCC, the RUNX1 binding intensity was 2990. With GCAGAAACAGGAAGAGACAGGGCTGACCGCAGCAGG the RUNX1 binding intensity was 1230. For GAGGCCCAGGATGTGGCTGGAGGCCTGTGGTGGGAC, the RUNX1 binding intensity was 700. Sequence GCCTCCTCAGGAAATTGCCCAAAATAGCCACATGTC has an RUNX1 binding intensity of 1090. Work on GCGCACTTCCGGGCTGGTGAACGCGGTGACGTCACC yielded an RUNX1 binding intensity of 804. Work on CCTTCCTTCCGGGGTCGGCCCCGCCCGCAAGCGCCG yielded an RUNX1 binding intensity of 1180. With AACTGGGCGGAAAGAACGGCTAACCGCAAGCTGCCG the RUNX1 binding intensity was 11800. In the case of CCCGCTCACGCCGGAAGTGGTTTGCGTTTTCAAGAT, the RUNX1 binding intensity is reported as 741. TTACAGGGGCCGGAAGTGGCCTGCGGGCGGAGAAGT gave an RUNX1 binding intensity of 753. TTACGTTAAGGAGGAAACTCTGTGGTTAAACTGTAG showed an RUNX1 binding intensity of 1230. Work on TGGTTTCCGGGCTGGGGTTAGAATAGGCCACAAGGT yielded an RUNX1 binding intensity of 787. Sequence GAGGGGGAGGTTTCCGGGGCCTGTGGTTACTACACT has an RUNX1 binding intensity of 943. Work on CTTGTGAAATGTATCCTGTGGTTGCCGGCTGAAGTG yielded an RUNX1 binding intensity of 848. With GTGGGAGCGGAAGCCTGAGCGGCCTGCGGCCTCCGG the RUNX1 binding intensity was 692. Sequence AGGTTAATACCCGGAACTACCACAACCGTCTTCCCT has an RUNX1 binding intensity of 1020. With GTCTTACTTCCTGTCCCCGCCCACCGCGACTGTCTT the RUNX1 binding intensity was 1740. Work on AACCTAGAAAAGGAAGCTGCGGTTTTTCAGGGTATG yielded an RUNX1 binding intensity of 8830. CTGGTAGAAAAGGAAGCAGGTTGTGGTGAGCATTTA was tested, and the RUNX1 binding intensity was 767. With TGATAAAACACAGGATGTGGTAAGGGAGCTGGCCAA the RUNX1 binding intensity was 682. GCCCCTAAACCGGATGCGGCAGCCACCGCGGACCCC showed an RUNX1 binding intensity of 1290. AACAGGAAGTGGTCTTAGAGATCATGCGGTTCAGAG was tested, and the RUNX1 binding intensity was 787. GAGCGCAGGACGGAAGCTCGGTGCGGGTGCGGCCTC showed an RUNX1 binding intensity of 702. Work on TGGACGTAACACTCAGGAAGTGGTCAACCTTGCTGC yielded an RUNX1 binding intensity of 820. With TTGATTGGAGCAGGATGTGGTCAGAACAGTATGCAG the RUNX1 binding intensity was 794. With GGTCAGGTGGGCGTTTCCTGTGGGCGTCTCCAACTC the RUNX1 binding intensity was 770. In the case of CCACCTCCTCCGGACGCCGCCCGCAACTGAGCATGC, the RUNX1 binding intensity is reported as 1030. For TGCAGCTTCCTGTCTGAGGCTTTGTGGTCCTTTCAT, the RUNX1 binding intensity was 862. AATCTGAAACAGGAAATAAGTCTGTGGTTGTGTGTT was tested, and the RUNX1 binding intensity was 833. For GTCGGAAGTGGCCGTGAGCCCAAGCCGCGGTCCCGG, the RUNX1 binding intensity was 678. In the case of CAGTGGCTAAGGATCCGGTGTTGCGGTGATACATGA, the RUNX1 binding intensity is reported as 804. AAAATTAAAGCAGGAAGTAATCAACCACATCAAATG was tested, and the RUNX1 binding intensity was 761. With CTTATCTTCTTCCTGTGAGCTGTGTGTGGGTGGCTC the RUNX1 binding intensity was 942.
